Test results: publication PMC6212790, “How bacterial xenogeneic silencer rok distinguishes foreign from self DNA in its resident genome”
The full ranking holds about 33,000 sequences; the median of “e-score” is about -0.038, and the highest 2% start at about 0.33. For the sample, the highest values were picked, then their nearest neighbours and some sequences at random.

Target: T1, GST-Rok-C97-191 (Bacillus subtilis subsp. subtilis str. …, UniProt O34857 97-191)
T1 sequence: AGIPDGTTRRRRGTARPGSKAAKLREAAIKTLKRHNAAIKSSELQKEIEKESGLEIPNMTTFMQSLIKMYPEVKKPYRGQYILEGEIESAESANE
Experiment: protein binding microarray; Rok is a gene silencer of Bacillus subtilis; high values mean tight binding
Details: protein: recombinant; tags: GST (pTH5325, pDEST15-Magic modified); dsDNA, one strand shown
How it was run: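 Every oligonucleotide joins a 25-mer constant primer to a 35-mer variable part drawn from a de Bruijn sequence of order 10, so each non-palindromic 8-mer appears at least 32 times and each palindromic 8-mer 16 times. The preference for every 8-mer is reported as a unitless, rank-based enrichment score (E-score). This score spans 0.5 for the most favored 8-mer to −0.5 for the most disfavored.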

Sequence	binding signal [E-score]
AAAGCGAG	-0.169
TGGTAGAA	0.468
CTTATTCA	0.048
AAATCCCA	0.123
AAGAAGTG	0.201
GAATTACC	0.18
CAAAATAA	0.0411
GGTAGTAC	0.268
TACTGTAA	0.323
AAAAGGGC	-0.186
CCATCTAC	0.213
TGAGGCAA	-0.148
CTGAACGC	-0.149
AACTATAT	0.415
CGTAGGCA	-0.0837
GCAATTAC	0.13
CAGGTCTC	-0.144
ATATAATA	0.446
TAAACTAA	0.234
AAATTCTT	0.105
GGAATCAC	-0.0168
TCGACTAA	0.0796
CAGTAACA	0.114
GTTAATGA	0.082
ACATCCTG	-0.137

Sequence	binding signal [E-score]
AGACCACG	-0.138
AGTAGTAC	0.356
TAACTATA	0.347
GATGGCGA	0.0644
CAGTGGGA	-0.131
AAGGTTGG	-0.0102
CAAAAGAG	-0.195
CATACTAC	0.284
CAATCTGC	0.0189
AACAGTAA	0.285
CGTTGGAG	-0.19
CAACTAGC	0.214
CAGTAGTA	0.362
ACGAATAG	0.0145
AGATAGAA	0.308
GTACTAAC	0.145
ATATATAC	0.367
ATAAATAG	0.252
GAAAGTGC	-0.0315
CCTTCTCC	-0.165
GAATGTAC	0.304
GCTAGGTA	0.145
CCTAGTAG	0.25
ATCCGTAA	-0.0485
GCTAGTTA	0.284

Sequence	binding signal [E-score]
CCTTCTAC	0.235
ATGCTACC	0.00967
GACCTTGC	-0.129
GTTGAAAA	-0.013
ACTATTGC	0.313
CTATCTAC	0.433
ATACTATC	0.359
CGGCCGAG	-0.169
CACATGCA	0.206
ATGCGGCG	-0.186
GCAGTTTA	0.113
AAGTAGAG	0.0923
ATTTTCCA	0.105
CAACCTAC	0.263
CTGGGAAG	-0.0965
ACGTGAGC	-0.0668
AAATCTTC	0.0559
TACCCTCA	-0.129
CTAATTTC	0.272
AATAGTAG	0.475
CCGCCTAG	-0.149
ATTACCTA	0.337
CTATTCTA	0.287
CAAATATC	0.231
ATAGATAG	0.267

Sequence	binding signal [E-score]
ATAGTAAA	0.357
GTGGTAGA	0.433
AGGTAATG	0.113
GTAGTACA	0.272
GAAACTCC	0.0382
ATAACTAC	0.323
ATATTTAG	0.201
ACAACTAC	0.348
AGATGTAT	0.264
AATTTACG	0.338
AGTTCTAG	0.236
AAGCCTCA	-0.158
GAACGACC	-0.143
GATGTAAA	0.164
ATGGTGAA	0.0706
CTATCGTA	0.357
CACTAGTG	-0.0787
GTAATTAA	0.213
AAATATAC	0.401
CGGTAGTA	0.391
AGGTCCCG	-0.133
CGTAGGTA	0.336
AAAACTAA	0.255
AAATTACA	0.325
ATCTACTA	0.456

Sequence	binding signal [E-score]
ACTAGTTA	0.448
AGACCTAG	0.0543
CCAATTAG	-0.111
CAATATTC	0.186
CGTAACTC	0.0679
AATCTACC	0.447
CGTCATAC	0.0184
GTATATGA	0.224
ATAAGATA	0.372
CTAATATC	0.141
ATTTTATG	0.229
AATACTCG	0.0344
ATTACCTC	0.136
GGACTAAA	0.0947
TGACTCCA	-0.0987
GGCTTCTA	0.11
GAATAAGA	0.0835
CAAAACTC	0.162
ACGACTTA	0.051
CATGAATG	-0.00652
ACTAGTAG	0.404
CGGTAAGA	-0.0738
AACTACGC	0.126
AGTTATAC	0.241
GATACATA	0.377

Sequence	binding signal [E-score]
ACCTACCT	0.154
GACTCTCA	-0.0851
ACGCGCTC	-0.0411
GAAAGACA	-0.0886
CTATATCA	0.185
AGTAGTGA	0.121
CAACTATA	0.277
AGAGACTG	0.0621
TAAATAAA	0.162
CAGTATTA	0.188
ATCTACTG	0.423
AAATGTAG	0.286
AGTAGTTC	0.398
CTACTAAA	0.379
CTGCTATA	0.039
ATTTCTTC	0.204
CTAGGCAC	-0.149
AAATTTGA	0.0368
ACAAATAT	0.337
CATCTACC	0.222
AGTAAAGA	0.0717
TGAATTAA	0.0945
CTATATTA	0.355
AAAAGACG	0.0272
GAAAAATA	0.273

Sequence	binding signal [E-score]
AGCTACCT	0.209
ACTGGCAT	0.00831
AGTAAATA	0.425
AGAAACTC	0.0994
CAGGTCAA	-0.108
CCAGCGTC	-0.163
TGTAGAAA	0.35
GAAATTGC	0.239
CTCTATTC	-0.103
TATATATA	0.454
ATACAAAG	0.17
CTATAGAA	0.283
AACAACTA	0.266
TAATTCAA	0.168
AGGTAAAT	0.247
AATTGCGG	0.0377
AAGAGAGA	-0.188
CTACTGAA	0.098
CAGACTAA	-0.0795
GTTAGATA	0.321
ACCTTCGG	-0.173
CCGACTAG	0.0252
